From PubChem BioAssay
Only some compounds are listed: those with a hit (about 2.4% of all), similar ones and a draw of the others.
D2 antagonist = D2 dopamine receptor (human) antagonism | P14416 | HEK293 TREx D2 cells, calcium flux, dopamine EC80 | inhibition, % at 10 µM | 340,000 tested, 2% active | AID 485344; in the data active = inhibition above about 30%; inactive = below that, where a call was filed; note: 0% is about no effect
Target sequence (P14416 whole entry, looked up): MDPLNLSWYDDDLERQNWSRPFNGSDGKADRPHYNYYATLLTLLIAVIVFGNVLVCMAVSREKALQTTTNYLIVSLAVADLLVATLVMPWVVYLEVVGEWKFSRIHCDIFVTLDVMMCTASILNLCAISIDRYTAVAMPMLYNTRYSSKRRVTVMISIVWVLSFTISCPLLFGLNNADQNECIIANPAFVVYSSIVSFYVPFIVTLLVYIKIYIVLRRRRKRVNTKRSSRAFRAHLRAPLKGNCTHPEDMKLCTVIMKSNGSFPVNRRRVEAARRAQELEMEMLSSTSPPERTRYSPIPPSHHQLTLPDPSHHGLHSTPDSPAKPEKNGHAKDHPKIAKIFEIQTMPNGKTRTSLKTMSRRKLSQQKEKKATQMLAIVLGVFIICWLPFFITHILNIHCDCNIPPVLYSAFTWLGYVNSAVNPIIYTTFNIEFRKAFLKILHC
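Dopamine at EC80 is the agonist stimulus; test compounds precede it by 180 s. Calcium flux read kinetically in a force-coupled, inducible HEK293 T-REx D2 cell line.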
D2 ag-1 = agonists of human D2 dopamine receptor (beta-arrestin). P14416. DiscoveRx PathHunter D2 beta-arrestin, luminescence, 90 min; 100% = 57 uM dopamine signal. activation, % (test concentration not listed). 360,000 tested, 0.084% active. AID 624465; in the data active = activation above about 40%; inconclusive = between about 15% and that limit
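DiscoveRx PathHunter D2 beta-arrestin cells (2,100/well) attached overnight, then compound-stimulated 90 min at 37 C in HBSS/10 mM HEPES/0.1% Tween-20 buffer; beta-galactosidase complementation read by luminescence after 1 h at ambient temperature. Dopamine 57 uM final (EC100) as control.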
D2 PAM-1 = potentiates the human D2 dopamine receptor allosterically; P14416; DiscoveRx D2 beta-arrestin cells, luminescence, 90 min; 100% = 57 uM dopamine signal; potentiation, % (concentration not given with the values); 360,000 tested, 0.23% active; in the data active = potentiation above about 50%; inconclusive = mostly about 30% to 49%
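PathHunter beta-arrestin assay in DiscoveRx D2 cells. Compounds were added with an EC20 of dopamine (50 nM final) for 90 min at 37 deg C. Luminescence was read 1 h after detection reagent, with 57 uM dopamine as the EC100 control.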
D2 ag-2 = D2 dopamine receptor (human) agonism; HEK293 T-REx D2 cells, calcium flux agonist mode; activation, % at 2 µM; 340,000 tested, 0.53% active; AID 485358;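 active = activation over 3 SD above normal in the single-dose calcium agonist read, cut at about 30% in these data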; note: 0% is about no effect
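Agonism is scored from calcium flux in a force-coupled, inducible HEK293 cell line expressing D2, read kinetically for 180 s after compound addition against dopamine controls.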
D2 PAM-2 = positively modulates the human D2 dopamine receptor allosterically; P14416; HEK293 T-REx D2, calcium flux, EC20 dopamine potentiation; potentiation, % at 10 µM; 340,000 tested, 0.34% active; AID 485347;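 active = potentiation over 3 SD above the plate norm, cut at about 30% in these data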; note: 0% is about no effect
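Tetracycline-induced Hek293 Trex D2 cells, force-coupled to calcium, loaded with no-wash calcium dye. Compound added with 180 s kinetic read for agonism, then EC20 dopamine and a further 180 s read for potentiation.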
Starred values were filed as active, the others as inactive; ? = inconclusive; . = not tested or not shown.

SMILES	D2 antagonist	D2 ag-1	D2 PAM-1	D2 ag-2	D2 PAM-2
CCCC(=O)Nc1ccc(N2CCCCC2)cc1	6	-3	-3	-1	-9
COc1cccc(CC2(CO)CCCN(Cc3ccc(CN4CCCCC4)s3)C2)c1 (centres undefined)	40*	-5	-19	-1	-18
CN(C)C=Nc1c(Br)cc(Br)c2nonc12	2	0	1	63*	-8
Cc1ccccc1C(=O)NCCCNC(=O)c1ccccn1	2	-1	0	-2	31*
NC(CSC(c1ccccc1)(c1ccccc1)c1ccc2c(c1)OCO2)C(=O)O (centres undefined)	.	-2	-11	.	.
COc1ccc(CCNC(=O)c2cc3sc(Cl)cc3n2C)cc1OC	63*	-1	-3	-1	-7
COC(=O)/C(=C/c1ccccc1)NC(=O)c1ccco1	39*	-1	-2	0	2
Cc1nn(C)c(C)c1/C=N/NC(=O)CCn1cc([N+](=O)[O-])cn1	32*	-2	-8	0	6
O=C(Nc1cc(=O)c2ccccc2o1)N1CCOCC1	-2	-1	-9	1	31*
COc1ccc(-c2cc(C(=O)N3CCOCC3)no2)cc1	35*	-3	1	-1	-15
O=S(=O)(c1ccc(N=C2NN=C(c3cc(F)ccc3F)CS2)cc1)N1CCOCC1	18	-3	15	0	30*
COc1ccc(-n2nc(C(=O)N3CCN(c4cccc(C)c4)C(C)C3)c3c4ccccc4n(C)c3c2=O)cc1Cl (centres undefined)	.	.	.	0	-3
CCc1ccc(CNC(=O)C2CCN(C(=O)c3ccc(-n4ccc5ccccc54)s3)CC2)cc1	.	.	.	1	5
Cc1c(C)n(C(=O)CN2CCN(c3ccccc3)CC2)c2ccccc12	-7	-4	-9	1	19
CN(c1ccc(F)cc1)S(=O)(=O)c1ccc(Cl)c(C(=O)NCC2CCCO2)c1 (centres undefined)	6	-3	-2	0	32*
COc1ccc(/C(N)=N/OC(=O)c2ccco2)cc1	6	3	19	4	1
Cc1ccc(C(=O)C2CCN(CC(=O)N3CCN(c4ccc(F)cc4)CC3)CC2)cc1	51*	1	-13	0	-14
CCOc1ccc(C(=O)Nc2ccc3c(c2)OCCO3)cc1OC	3	-2	-6	0	0
CC1(C(=O)O)CCC(C(=O)Nc2ccc(OC(F)(F)Cl)cc2)C1(C)C (centres undefined)	43*	2	-8	1	-5
O=C(CN1CCOCC1)Nc1ncc(Cc2cccc3ccccc23)s1	42*	3	7	0	3
Cc1ccccc1NC(=O)c1ccc([N+](=O)[O-])o1	-12	?	10	-1	11
O=C(CSCc1ccc([N+](=O)[O-])cc1)NN=C1CCCCCC1	-3	-1	19	-1	35*
COc1ccc(-n2c(O)c(/C=N/NS(=O)(=O)c3ccc(C)cc3)c3ccccc3c2=O)cc1OC	15	-4	-2	20	1
COc1ccc(S(=O)(=O)N(CC(=O)N(C)Cc2ccccc2)c2ccc(Cl)cc2)cc1	.	.	.	1	2
O=C1CC(N2CCC(c3nc4ccccc4s3)CC2)C(=O)N1 (centres undefined)	33*	-6	-21	-1	.
SMILES	D2 antagonist	D2 ag-1	D2 PAM-1	D2 ag-2	D2 PAM-2
CCOC(=O)c1ccc(NC(=O)C2CCCN(c3ccc(Sc4ccc(C)cc4)nn3)C2)cc1 (centres undefined)	.	.	.	1	12
COc1ccccc1N(CC(O)Cn1ccnc1C)S(=O)(=O)c1ccc(C)cc1 (centres undefined)	67*	-3	-7	0	-20
CC(NC(=O)/C=C/c1ccccc1[N+](=O)[O-])C1CC2CCC1C2 (centres undefined)	28	-1	-2	-2	-15
COc1ccccc1NC(=O)Cn1c(=O)n(C)c(=O)c2sc3c(c21)COC(C)(C)C3	32*	4	-9	0	-5
CN(C(=O)CCl)C1CCCc2ccccc21 (centres undefined)	-12	-4	-15	0	34*
COc1ccc(CN(C)CC(O)COC(c2ccc(OC)cc2)c2ccc(OC)cc2)cc1 (centres undefined)	39*	1	-7	1	-4
COC(=O)c1cc2cc(NS(=O)(=O)c3ccc(C)cc3)ccc2s1	-9	-2	-9	-2	43*
COc1ccc(NC(=O)c2oc3ccccc3c2NC(=O)Cc2ccc(F)cc2)c(OC)c1	.	.	.	0	.
CC(C)Cn1c(N)c(C(=O)CSc2nnc(C3CC3)n2C2CC2)c(=O)n(C)c1=O	10	-2	7	0	5
COc1ccc(CCNC(=O)c2ccc3c(c2)c(C)c(C)n3Cc2ccc(F)cc2)c(OC)c1OC	.	.	.	0	2
Cc1ccc2[nH]c3c(=O)n(CC(=O)NCCCN4CCN(c5ccc(F)cc5)CC4)ncc3c2c1	63*	-3	-30	0	-6
CCc1nnc(SCc2nc(-c3ccccc3)oc2C)c2cc3sccc3n12	.	.	.	0	3
CC(N=C1NS(=O)(=O)c2ccccc21)C(=O)NCCCc1ccccc1 (centres undefined)	.	3	-37	.	.
O/N=C1\CCCc2ccccc21	-12	2	-3	0	4
CC(=O)N1CCN(c2ccc(NCc3ccc(C)cc3)cc2)CC1	-5	-1	30	0	-17
COc1cccc2sc3cc(C#CC4(O)CCCCC4)ccc3c(=O)c12	.	?	10	.	.
CC(C)(C)c1ccc(C(=O)O/N=C(\N)c2ccccc2)cc1	27	40*	19	1	-4
CCOc1cc(N2CCOCC2)c(OCC)cc1NC(=O)CSc1cccc[n+]1[O-]	.	2	57*	.	.
COC(=O)CC1COc2ccccc2N1C(=O)c1ccc(C(C)(C)C)cc1 (centres undefined)	7	?	59*	33*	-18
CCOc1ccc(NC(=O)CN(C)c2nnnn2-c2ccccc2)cc1OCC	35*	-2	-11	1	2
O=C(Cc1cn2ccsc2n1)OCc1nc2ccccc2s1	-6	-2	-35	-1	-10
O=C(Nc1ccccc1)OCCN1CCN(Cc2ccccc2)CCC1=O	4	-6	-6	-1	-4
COc1ccc2occ(C(C)=O)c2c1	11	2	-11	1	-8
O=C(Nc1ccc2c(c1)OCCO2)c1cc2ccccc2o1	33*	0	-18	-1	-6
CCOC(=O)Cc1csc(NC(=O)CN2CCN(CC)CC2)n1	-5	2	-5	0	-1
CCn1c(=O)c2cc(C(=O)Nc3cc(C)c(Cl)cc3OC)sc2c2ccccc21	.	.	.	.	7
COc1ccc(CN(C)c2ccc(-c3nc(-c4ccc(OC)c(OC)c4)no3)cc2[N+](=O)[O-])cc1	.	.	.	6	5
Cc1ccn2c(NC3CCCCC3)c(C)nc2c1	35*	1	-5	0	-4
